# According to PubChem BioAssay (NCATS):
# Where “and” joins values, the source holds several entries; their conditions need not be identical. Identical values can stand only once. Inconclusive results are not listed. Calls of active or inactive are those of the source. Unless noted, the call rests on the fitted dose curve.
# Experiments:
# [1] = molecular target: Glucocorticoid receptor (Homo sapiens) (UniProt P04150); experiment: qHTS assay for small molecule agonists of glucocorticoid receptor signaling (AID 588532; active means well fitted curve in the direction sought with a large enough effect in the signal ratio, with a control signal flat; the % refers to the signal ratio;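 further: 100% = dexamethasone at 0.1 µM and 0% = DMSO only wells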); details: HeLa MMTV-bla, beta-lactamase ratio, agonist, 18 h; stronger effect = higher value; percent of dexamethasone control, DMSO zero
# How it was run: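 Titration series, up to 92 uM, applied to GRE-bla HeLa cells for 18 h at 37 C. Detection by CCF4 FRET substrate after 2 h at RT.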
# [2] = qHTS assay for small molecule antagonists of peroxisome proliferator-activated receptor delta signaling (AID 588535; active means well fitted inhibition curve with a large enough effect in the signal ratio, with a control signal flat, not every such curve was filed as active; the % refers to the signal ratio;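 on max response: cells co-treated with a PPAR-delta agonist as stimulator during compound exposure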); details: HEK293T PPARd-UAS-bla, beta-lactamase FRET ratio, 18 h; 460 nm channel
# How it was run: (§1)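 Compounds tested in titration on PPAR-delta-UAS-bla HEK293T cells grown in charcoal/dextran-stripped serum (2%); beta-lactamase activity read via CCF4 emission at 460 and 530 nm.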
# [3] = molecular target: Peroxisome proliferator-activated receptor delta (Homo sapiens) (UniProt Q03181); experiment: as above; details: HEK293T PPARd-UAS-bla, beta-lactamase FRET ratio, 18 h; series mostly up to 76.7 µM
# How it was run: as §1
# [4] = molecular target: Peroxisome proliferator-activated receptor gamma (Homo sapiens) (UniProt P37231); experiment: qHTS assay for small molecule agonists of peroxisome proliferator-activated receptor gamma signaling (AID 588536; active means well fitted curve in the direction sought with a large enough effect in the signal ratio, with a control signal flat, not every such curve was filed as active; the % refers to the signal ratio;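 further: 0% = DMSO basal wells and 100% = rosiglitazone at 2 µM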); details: HEK293 PPARg-UAS-bla, beta-lactamase ratio, 16 h, percent of rosiglitazone response, DMSO as zero; series mostly up to 76.7 µM
# How it was run: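 This is an agonist-mode beta-lactamase reporter assay in HEK293 PPAR-gamma-UAS-bla cells with 1% charcoal/dextran FBS. Compound titrations ran 16 h at 37 C before CCF4 detection. EC50 and efficacy are Hill fits scaled to 2 uM rosiglitazone (100%) and DMSO basal.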
# [5] = molecular target: Vitamin D3 receptor (Homo sapiens) (UniProt P11473); experiment: qHTS assay for small molecule antagonists of vitamin D receptor signaling (AID 588541); details: HEK293T VDR-UAS-bla, beta-lactamase ratio, antagonist mode; series mostly up to 76.7 µM;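 further: receptor activated by calcitriol during compound treatment; on the % scale 0 is the no-effect control and ±100 the full control effect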
# How it was run: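 VDR-UAS-bla HEK293T cells (2000/well, 2% charcoal-stripped FBS) were treated with titrated compounds plus 1-alpha,25-dihydroxyvitamin D3 (50 nM or 3 nM final) for 16 h at 37 C. CCF4 beta-lactamase fluorescence was read; Hill fits gave IC50.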
# [6] = molecular target: Vitamin D3 receptor (Homo sapiens) (UniProt P11473); experiment: qHTS assay for small molecule agonists of vitamin D receptor signaling (AID 588543); details: HEK293T VDR-UAS-bla, beta-lactamase ratio, 16 h; series mostly up to 76.8 µM;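 further: 0% = DMSO basal and 100% = reference agonist control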
# How it was run: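 GeneBLAzer VDR-UAS-bla HEK293T cells in 2% charcoal-stripped FBS medium were dosed with compound titrations for 16 h at 37 °C; CCF4 β-lactamase readout (405 nm ex, 460/530 nm em). EC50 and efficacy from Hill fits, normalized to 50 nM calcitriol (100%) and DMSO (0%).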
# [7] = qHTS assay for small molecule agonists of retinoid X receptor alpha signaling (AID 588544); details: HEK293T RXRa-UAS-bla, beta-lactamase reporter, 18 h; 530 nm emission;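 on activation: 0% = DMSO basal wells and 100% = reference agonist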
# [8] = molecular target: Thyroid hormone receptor beta (Homo sapiens) (UniProt P10828); experiment: qHTS assay for small molecule agonists of thyroid hormone receptor beta signaling (AID 588545); details: TR-UAS-bla GripTite HEK 293, beta-lactamase ratio, agonist mode, 18 h, percent of T3 response, DMSO as zero; series mostly up to 76.7 µM;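 further: 0% = DMSO only and 100% = 10 nM T3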
# How it was run: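 Stimulation of a TR-driven beta-lactamase reporter was quantified in GripTite HEK 293 cells. Compound series ran for 18 hrs; curves were normalized to T3 and DMSO controls and fitted to yield EC50.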
# [9] = molecular target: Peroxisome proliferator-activated receptor gamma (Homo sapiens) (UniProt P37231); experiment: qHTS assay for small molecule antagonists of peroxisome proliferator-activated receptor gamma signaling (AID 588537; active means well fitted inhibition curve with a large enough effect in the signal ratio, with a control signal flat, not every such curve was filed as active; the % refers to the signal ratio;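 further: reporter cells co-stimulated with 50 nM rosiglitazone agonist during compound treatment; % of control where 0% means no effect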); details: HEK293 PPARg-UAS-bla, beta-lactamase ratio, antagonist mode; series mostly up to 76.8 µM
# How it was run: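 HEK293 cells, PPAR-gamma-UAS-bla, 3000/well. Pre-incubation 6-6.5 h, 37 C. Compound titration with rosiglitazone 50 nM final, 16 h. CCF4 dye, 2 h RT, dual-emission fluorescence.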
# [10] = molecular target: Retinoic acid receptor RXR-alpha (Homo sapiens) (UniProt P19793); experiment: qHTS assay for small molecule agonists of retinoid X receptor alpha signaling (AID 588544); details: HEK293T RXRa-UAS-bla, beta-lactamase reporter, 18 h; series mostly up to 76.7 µM;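 on activation: 0% = DMSO basal wells and 100% = reference agonist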
# Chain of Retinoic acid receptor RXR-alpha (Homo sapiens) (P19793 whole entry, looked up): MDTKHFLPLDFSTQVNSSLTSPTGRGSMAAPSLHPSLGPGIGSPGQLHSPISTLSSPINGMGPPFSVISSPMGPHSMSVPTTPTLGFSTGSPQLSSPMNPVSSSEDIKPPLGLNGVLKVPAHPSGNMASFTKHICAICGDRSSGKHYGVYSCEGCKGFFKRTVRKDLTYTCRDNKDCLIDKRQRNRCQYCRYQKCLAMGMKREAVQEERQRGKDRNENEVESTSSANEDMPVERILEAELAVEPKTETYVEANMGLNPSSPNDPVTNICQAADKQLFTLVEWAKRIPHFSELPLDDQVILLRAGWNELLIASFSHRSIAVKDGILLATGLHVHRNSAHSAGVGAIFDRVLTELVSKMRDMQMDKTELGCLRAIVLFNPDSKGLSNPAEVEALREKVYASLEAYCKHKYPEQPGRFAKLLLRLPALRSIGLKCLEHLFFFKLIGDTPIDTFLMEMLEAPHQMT
# Chain of Vitamin D3 receptor (Homo sapiens) (P11473 whole entry, looked up): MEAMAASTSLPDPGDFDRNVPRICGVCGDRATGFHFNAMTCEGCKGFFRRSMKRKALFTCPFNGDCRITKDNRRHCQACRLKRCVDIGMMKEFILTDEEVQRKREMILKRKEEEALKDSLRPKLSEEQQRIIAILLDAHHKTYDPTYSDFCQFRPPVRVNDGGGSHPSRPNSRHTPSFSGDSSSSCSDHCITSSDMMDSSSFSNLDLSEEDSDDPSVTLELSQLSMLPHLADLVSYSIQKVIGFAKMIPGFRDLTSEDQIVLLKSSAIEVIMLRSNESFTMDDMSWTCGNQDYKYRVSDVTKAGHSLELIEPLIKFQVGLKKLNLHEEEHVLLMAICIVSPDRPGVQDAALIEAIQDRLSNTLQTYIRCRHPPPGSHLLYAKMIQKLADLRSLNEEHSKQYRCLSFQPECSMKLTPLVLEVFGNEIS
# Chain of Thyroid hormone receptor beta (Homo sapiens) (P10828 whole entry, looked up): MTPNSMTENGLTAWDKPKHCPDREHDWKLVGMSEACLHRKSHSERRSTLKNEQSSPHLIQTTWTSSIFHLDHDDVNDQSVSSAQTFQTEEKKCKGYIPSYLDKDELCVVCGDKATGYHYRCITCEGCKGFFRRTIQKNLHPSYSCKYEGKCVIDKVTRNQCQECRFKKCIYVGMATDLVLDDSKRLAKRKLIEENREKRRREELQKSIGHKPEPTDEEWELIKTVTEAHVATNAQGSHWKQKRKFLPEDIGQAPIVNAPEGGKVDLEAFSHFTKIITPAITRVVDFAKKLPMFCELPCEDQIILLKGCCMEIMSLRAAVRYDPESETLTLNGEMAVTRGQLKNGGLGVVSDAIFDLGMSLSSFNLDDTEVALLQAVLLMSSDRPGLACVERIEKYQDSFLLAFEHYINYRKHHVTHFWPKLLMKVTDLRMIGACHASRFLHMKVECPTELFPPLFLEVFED
# Chain of Peroxisome proliferator-activated receptor gamma (Homo sapiens) (P37231 whole entry, looked up): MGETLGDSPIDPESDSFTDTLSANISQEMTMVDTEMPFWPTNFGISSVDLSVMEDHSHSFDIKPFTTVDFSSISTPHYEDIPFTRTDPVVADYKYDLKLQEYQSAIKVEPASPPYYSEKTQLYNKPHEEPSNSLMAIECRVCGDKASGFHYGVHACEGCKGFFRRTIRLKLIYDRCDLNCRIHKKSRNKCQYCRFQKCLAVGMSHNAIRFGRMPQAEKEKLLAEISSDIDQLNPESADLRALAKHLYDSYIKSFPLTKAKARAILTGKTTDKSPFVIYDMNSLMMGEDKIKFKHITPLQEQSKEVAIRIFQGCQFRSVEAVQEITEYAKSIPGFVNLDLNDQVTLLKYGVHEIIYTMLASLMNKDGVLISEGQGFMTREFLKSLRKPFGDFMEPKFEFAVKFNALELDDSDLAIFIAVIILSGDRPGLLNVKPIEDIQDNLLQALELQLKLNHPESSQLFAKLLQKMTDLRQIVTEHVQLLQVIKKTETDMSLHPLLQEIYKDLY
# Chain of Glucocorticoid receptor (Homo sapiens) (P04150 whole entry, looked up): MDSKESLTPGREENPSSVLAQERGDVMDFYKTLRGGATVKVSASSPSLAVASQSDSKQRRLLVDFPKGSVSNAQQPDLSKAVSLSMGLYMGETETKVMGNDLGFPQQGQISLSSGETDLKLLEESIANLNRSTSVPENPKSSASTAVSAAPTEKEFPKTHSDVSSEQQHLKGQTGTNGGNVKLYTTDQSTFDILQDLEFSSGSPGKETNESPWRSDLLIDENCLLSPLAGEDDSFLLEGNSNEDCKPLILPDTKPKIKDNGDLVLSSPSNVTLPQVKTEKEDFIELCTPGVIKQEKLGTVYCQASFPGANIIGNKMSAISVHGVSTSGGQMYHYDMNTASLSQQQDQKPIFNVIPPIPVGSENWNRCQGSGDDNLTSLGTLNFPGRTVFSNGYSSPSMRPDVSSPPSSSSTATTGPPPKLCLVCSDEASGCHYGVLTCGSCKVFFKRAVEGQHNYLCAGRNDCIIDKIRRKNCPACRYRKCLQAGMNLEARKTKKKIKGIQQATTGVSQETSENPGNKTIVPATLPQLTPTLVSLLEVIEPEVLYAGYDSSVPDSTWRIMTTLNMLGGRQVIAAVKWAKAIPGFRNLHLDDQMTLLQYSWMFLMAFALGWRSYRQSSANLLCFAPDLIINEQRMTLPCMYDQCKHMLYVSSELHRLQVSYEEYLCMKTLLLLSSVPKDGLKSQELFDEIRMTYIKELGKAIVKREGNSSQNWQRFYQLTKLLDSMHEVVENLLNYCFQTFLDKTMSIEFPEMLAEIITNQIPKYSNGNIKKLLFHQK
# Chain of Peroxisome proliferator-activated receptor delta (Homo sapiens) (Q03181 whole entry, looked up): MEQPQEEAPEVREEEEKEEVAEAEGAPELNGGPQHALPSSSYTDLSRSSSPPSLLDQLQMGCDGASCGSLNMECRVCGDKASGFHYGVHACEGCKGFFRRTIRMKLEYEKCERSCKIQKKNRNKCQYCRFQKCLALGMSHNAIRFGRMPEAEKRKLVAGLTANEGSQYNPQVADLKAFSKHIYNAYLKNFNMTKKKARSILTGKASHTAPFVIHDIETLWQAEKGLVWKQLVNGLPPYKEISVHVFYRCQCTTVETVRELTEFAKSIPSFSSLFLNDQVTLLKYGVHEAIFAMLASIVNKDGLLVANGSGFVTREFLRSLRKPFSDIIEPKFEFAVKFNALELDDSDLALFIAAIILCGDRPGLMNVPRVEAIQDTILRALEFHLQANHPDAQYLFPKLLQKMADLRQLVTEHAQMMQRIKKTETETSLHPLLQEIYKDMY
Structure (SMILES),activation [1],max response [2],outcome [3],outcome [4],outcome [5],outcome [6],max response [7],outcome [8],outcome [9],outcome [10]
Nc1nccs1,10.5% (inactive),-9.51%,inactive,inactive,inactive,inactive,-14.1%,inactive,–,–
C[C@H](CCC(=O)O)[C@H]1CC[C@H]2[C@@H]3[C@H](O)C[C@@H]4C[C@H](O)CC[C@]4(C)[C@H]3C[C@H](O)[C@]12C,0.114% (inactive),–,–,inactive,–,–,9.07%,–,–,–
CC1=CC(=O)NS(=O)(=O)O1,-3.71% (inactive),2.47% and 22.8%,inactive,inactive,inactive,inactive,-7.78%,inactive,inactive,–
[O-][N+](=Nc1ccccc1)c1ccccc1,3.15% (inactive),22.2%,inactive,inactive,–,–,-6.82%,inactive,–,–
O=P(O)(O)O,-2.92% (inactive),–,–,inactive,inactive,inactive,-7.11%,–,inactive,–
CC1=CCC2CC1C2(C)C (configuration not stated),3.24% (inactive),-1.04%,inactive,inactive,inactive,inactive,-0.211%,inactive,inactive,–
OCc1ccccc1,-0.651% (inactive),–,–,inactive,–,inactive,-12.3%,inactive,inactive,–
CO[C@@H]1[C@H](OC(=O)/C=C/C=C/C=C/C=C/C(=O)O)CC[C@]2(CO2)[C@H]1[C@@]1(C)O[C@@H]1CC=C(C)C,-1.18% (inactive),39.3%,inactive,inactive,–,inactive,11.1%,inactive,inactive,–
CC(C)CCC[C@@H](C)[C@H]1CC[C@H]2[C@@H]3CC=C4C[C@@H](O)CC[C@]4(C)[C@H]3CC[C@]12C,13.5% (inactive),–,–,inactive,–,inactive,–,inactive,inactive,–
CO/N=C(/C(=O)N[C@@H]1C(=O)N2C(C(=O)O)=C(COC(N)=O)CS[C@H]12)c1ccco1,5.73% (inactive),–,–,inactive,inactive,inactive,-14%,inactive,–,–
Cc1ccc(S(=O)(=O)NCl)cc1,0.935% (inactive),-27%,inactive,inactive,–,–,-13.1%,inactive,inactive,–
Oc1cccc(O)c1O,11% (inactive),-13.9%,inactive,inactive,inactive,inactive,-4%,inactive,inactive,inactive
N[C@@H](Cc1cc(I)c(Oc2ccc(O)c(I)c2)c(I)c1)C(=O)O,-18.8% (inactive),53.8%,inactive,–,inactive,inactive,1.66%,–,inactive,–
OCC(O)CO,2.41% (inactive) and -1.45% (inactive),-8.63%,inactive,inactive,inactive,inactive,-13.7% and 0.479%,inactive,inactive,–
CCCCCCCCCCCCCCCCCC(=O)OC[C@@H](O)[C@H]1OC[C@H](O)[C@H]1O,3.63% (inactive),30.1%,inactive,inactive,inactive,inactive,-15.4%,inactive,inactive,–
NCCO/C=C/[C@H](N)C(=O)O,-5.2% (inactive),-3.12%,inactive,inactive,–,–,-3.57%,inactive,inactive,inactive
C=CC(C)(O)CC/C=C(\C)CCC=C(C)C (configuration not stated),1.37% (inactive),18.5%,inactive,inactive,–,–,4.32%,inactive,inactive,–
OB(O)O,-3.94% (inactive) and -21.4% (inactive),1.13%,inactive,inactive,inactive,inactive,-5.98% and -1.26%,inactive,inactive,–
OCCOCCOCCO,-3.1% (inactive) and -7.85% (inactive),–,–,inactive,inactive,inactive,-8.79% and -11.6%,–,inactive,–
OCl,-3.26% (inactive),-10.3%,inactive,inactive,inactive,inactive,-6.54%,inactive,–,–
Cc1ccc(S(=O)(=O)O)cc1C,2.36% (inactive),-12.1%,inactive,inactive,inactive,inactive,-1.2%,–,–,–
CC(C)(C)CC(C)(C)c1ccc(OCCO)cc1,12% (inactive),–,–,inactive,inactive,inactive,19.7%,–,inactive,–
CCCCC,1.13% (inactive),25%,inactive,–,inactive,inactive,-1.8%,inactive,–,–
CC(C)CCCCCCc1ccc(O)cc1,-1.88% (inactive),-43.1%,inactive,inactive,inactive,inactive,–,inactive,inactive,–
OC[C@H]1O[C@@H]2O[C@H]3[C@H](O)[C@@H](O)[C@@H](O[C@H]4[C@H](O)[C@@H](O)[C@@H](O[C@H]5[C@H](O)[C@@H](O)[C@@H](O[C@H]6[C@H](O)[C@@H](O)[C@@H](O[C@H]7[C@H](O)[C@@H](O)[C@@H](O[C@H]1[C@H](O)[C@H]2O)O[C@@H]7CO)O[C@@H]6CO)O[C@@H]5CO)O[C@@H]4CO)O[C@@H]3CO,3.77% (inactive) and 9.85% (inactive),–,–,inactive,inactive,inactive,1.28% and -5.56%,inactive,inactive,–
Nc1ccc(N=Nc2ccccc2)c(N)n1,-10.4% (inactive) and 1.07% (inactive),-2.71% and -25%,inactive,inactive,inactive,inactive,-10.9%,–,inactive,–

Structure (SMILES),activation [1],max response [2],outcome [3],outcome [4],outcome [5],outcome [6],max response [7],outcome [8],outcome [9],outcome [10]
OC[C@H]1O[C@@](CO)(O[C@H]2O[C@H](CO)[C@@H](O)[C@H](O)[C@H]2O)[C@@H](O)[C@@H]1O,–,-16.8%,inactive,inactive,–,–,-0.27%,inactive,inactive,–
O=c1n(CC2CO2)c(=O)n(CC2CO2)c(=O)n1CC1CO1 (configuration not stated),-4.93% (inactive),–,–,–,–,inactive,–,inactive,–,–
CC/C=C\C/C=C\C/C=C\CCCCCCCC(=O)O,–,–,–,–,inactive,inactive,–,inactive,–,–
COC(=O)c1ccccc1O,–,-8.84% and 15.6%,inactive,–,inactive,inactive,-1.26% and -12.6%,inactive,–,–
NCCN,–,42.1%,inactive,inactive,inactive,inactive,-12.8%,–,inactive,–
CN(CCO)CC(O)Cn1cnc2c1c(=O)n(C)c(=O)n2C (configuration not stated) (tested in a mixture with another compound),–,15.9%,inactive,inactive,–,–,-8.02%,inactive,–,–
CO,–,-4.23%,inactive,inactive,inactive,inactive,-9.41%,inactive,–,–
NC(N)=O,–,–,–,inactive,–,–,-18.6%,inactive,inactive,–
C[Si](C)(C)O[Si](C)(C)C,–,8.43%,inactive,inactive,inactive,inactive,-7.56%,inactive,inactive,inactive
CCCCC(CC)COS(=O)(=O)O (configuration not stated),–,-7.66%,inactive,–,inactive,inactive,-9.2%,inactive,–,–
CCOC(C)OCC,-4.92% (inactive),–,–,–,inactive,inactive,-21.2%,–,–,–
Nc1ncnc2c1ncn2[C@H]1CC[C@@H](CO)O1,–,-13.3% and 61.6%,inactive,inactive,inactive,inactive,11.3% and 13.8%,inactive,inactive,–
c1ccc2ccccc2c1,–,-2.63% and 30.7%,inactive,inactive,inactive,inactive,-8.1% and -18.9%,inactive,inactive,–
C[C@H]1O[C@@H](O[C@H]2[C@@H](O)C[C@H](O[C@H]3[C@@H](O)C[C@H](O[C@H]4CC[C@@]5(C)[C@H](CC[C@@H]6[C@@H]5C[C@@H](O)[C@]5(C)[C@@H](C7=CC(=O)OC7)CC[C@]65O)C4)O[C@@H]3C)O[C@@H]2C)C[C@H](O)[C@@H]1O,-7.98% (inactive),–,–,–,–,inactive,–,inactive,–,–
CCCCO,–,1.82%,inactive,inactive,inactive,inactive,-9.48% and 0.366%,inactive,inactive,–
CC[C@H]1OC(=O)[C@H](C)[C@@H](O[C@H]2C[C@@](C)(OC)[C@@H](O)[C@H](C)O2)[C@H](C)[C@@H](O[C@@H]2O[C@H](C)C[C@H](N(C)C)[C@H]2O)[C@](C)(O)C[C@@H](C)CN(C)[C@H](C)[C@@H](O)[C@]1(C)O,–,–,–,inactive,inactive,inactive,–,inactive,inactive,–
O.O.O.O.O.O.O.O=S(=O)([O-])[O-].[Co+2],–,–,–,inactive,–,–,2.89%,inactive,inactive,–
C/C=C/C=C/C(=O)O,–,0.118%,inactive,inactive,inactive,inactive,-7.77%,inactive,–,–
Oc1ccc(/C=C/c2cc(O)cc(O)c2)cc1,–,–,–,–,inactive,inactive,–,inactive,–,–
C=C(C)C1CC=C(C)CC1 (configuration not stated),-1.86% (inactive) and -2.03% (inactive),–,–,–,inactive,inactive,2.14%,–,–,–
C[C@H](CCC(=O)O)[C@H]1CC[C@H]2[C@@H]3CC[C@@H]4C[C@H](O)CC[C@]4(C)[C@H]3C[C@H](O)[C@]12C,-6.09% (inactive),–,–,–,inactive,inactive,–,inactive,–,–
O=C(OCc1ccccc1)c1ccc(O)cc1,–,–,–,inactive,–,–,–,inactive,inactive,–
CC(C)O,–,15.2%,inactive,inactive,inactive,inactive,-10.8%,–,–,–
Cc1ncc[nH]1,–,34.3%,inactive,inactive,inactive,inactive,5.14%,inactive,inactive,–
CC(C)[C@@H]1CC[C@@H](C)C[C@H]1O,–,-3.98%,inactive,inactive,inactive,inactive,-16.2%,inactive,inactive,–
ClC(Cl)Cl,-4.49% (inactive),–,–,–,inactive,inactive,-2.31%,–,–,–
